Out of some 340,000 compounds screened, about 1,400 (0.41%) were called active. Another 4% or so got no clear call; they are omitted. The entries come from a sample that favours actives as a whole. Values without a mark were called inactive. The call rests on the fitted dose curve; cell line not stated here.
On the % scale 0 is the no-effect control and ±100 the full control effect; potency means the concentration at half of the fitted maximal effect.

This assay is described as follows: qHTS for Antagonists of gsp, the Etiologic Mutation Responsible for Fibrous Dysplasia/McCune-Albright Syndrome: qHTS. Further: nearly all actives have a fitted effect of over 65% in size. Conditions: gsp-mutant cells, cAMP HTRF, 30 min; series mostly up to 76.9 µM; activity change, negative = inhibition: at the top concentration. The source says: McCune-Albright syndrome (MAS) is a rare disease caused by somatic mutations in Gsgsp), a widely expressed protein central in signal transduction from G-coupled protein receptors (GPCRs). The disease symptoms are diverse, owing to the fact that the patients are mosaics with varying degrees of tissue involvement. Greater than 90% of the mutations in Gs in MAS occur at the R201 position and are equally divided between R201H and R201C. The R201 residue is central in the intrinsic GTPase activity of Gs and the H and C mutations lead to loss of, or impairment of, the GTPase activity. The intrinsic GTPase activity is necessary to terminate the interaction between Gs and adenylate cyclase, and to terminate the cAMP-mediated signaling of the given GPCR pathway. Thus, these activating mutations lead to ligand-independent activation of GPCR pathways. The tissue phenotype is determined by the role of Gs in the function of a given cell, and excess Gs/cAMP signaling in that cell. For example, pituitary somatotrophs overproduce growth hormone in a growth hormone releasing hormone-independent fashion, and gigantism/acromegaly ensues. Skeletal stem cells in the bone marrow behave as if they are under constant parathyroid hormone stimulation and fail to differentiate into osteoblasts and osteocytes, and proliferate as immature osteogenic cells and lead to the marrow fibrosis of fibrous dysplasia of bone. The goal of this project is to identify molecules with inhibitory activity at gsp mutations that will not only allow for in-depth study of the underlying molecular and cellular pathophysiology, but also serve as compounds from which drugs to treat FD/MAS can be developed NIH Chemical Genomics Center [NCGC] NIH Molecular Libraries Probe Centers Network [MLPCN] MLPCN Grant: IRP-FT-DE-2011-01 Assay Submitter (PI): Michael Collins, NIDCR
1.#Seed 2000 cells/well in 6 ul DMEM 10% FBS, 1% Pen/Strep, 0.5 mg/ml G418 2.#Incubate 16-24 hr at 37C, 5% CO2, 95% humidity 3.#Aspirate leaving 1 ul residual volume 4.#Dispense 5 ul/well DPBS + 1 mM CaCl2, 0.5 mM MgCl2, 0.05% BSA, 0.005% Tween 20 5.#Aspirate leaving 2 ul residual volume 6.#Dispense 23 nl/well compounds in DMSO 7.#Dispense 1 ul/well 300 uM Ro-20174 in DMEM 10% FBS 8.#Incubate 30 min at 37C, 5% CO2, 95% humidity 9.#Dispense 1.5 ul/well HTRF reagent: cAMP-d2 in lysis buffer 10.#Dispense 1.5 ul/well HTRF reagent: anti-cAMP antibody-K in lysis buffer 11.#Incubate 30 min at room temperature 12.#Detect HTRF signal using EnVision plate reader
In the case of `Cc1sc2ncnc(N3CCC(C(=O)Nc4nc5ccc(Cl)cc5s4)CC3)c2c1C`, the “activity change, negative = inhibition” value was -7.28%.
For `COc1ccc(Cl)cc1C=CC=Nc1ccc(S(N)(=O)=O)cc1`, the “activity change, negative = inhibition” value is 0.98%.
For `CC(=O)N1CCCc2cc(S(=O)(=O)N3CCCC(C(=O)N4CCN(c5cccc(Cl)c5)CC4)C3)ccc21` (stereo unspecified), the Potency is 28.2 µM (active).
As to `CC(C)=CCc1ccc(O)c(=O)cc1C(C)C`, the “activity change, negative = inhibition” value is 9.99%.
Consider `O=C(NCc1ccc2c(c1)OCO2)c1cc(F)c(F)cc1Cl`, for which the “activity change, negative = inhibition” value was -9.25%.
In the case of `CCOC(=O)c1ccc2[nH]c(C)c(CN3CCN(C)CC3)c(=O)c2c1`, the “activity change, negative = inhibition” value was 4.58%.
Consider `COc1ccc(/C=C2\SC(=O)N(CCC(=O)NCCCn3ccnc3)C2=O)cc1`, for which the “activity change, negative = inhibition” value is -8.39%.
Regarding `Cc1ccc(NC(=O)C(C)OC(=O)C2CC3CCCC(C2)C3=O)cc1S(=O)(=O)N1CCOCC1` (stereo unspecified), the “activity change, negative = inhibition” value is -2.68%.
Regarding `O=C(Nc1ccccc1)c1ccccc1NC(=O)C(F)(F)F`, the Potency was 31.6 µM (active).
As to `COc1ccc(Nc2ccc3ccccc3c2)cc1`, the “activity change, negative = inhibition” value was 0.49%.
As to `Nc1cc(=O)n(Cc2ccccc2)c(=O)n1Cc1ccccc1`, the “activity change, negative = inhibition” value is -4.98%.
`COC(=O)Cc1c(-c2[nH]c3ccccc3c2CC(=O)OC)[nH]c2ccccc12`: the “activity change, negative = inhibition” value is -8.15%.
Take `Cc1ccc(Nc2c(O)nc[nH]c2=O)cc1C`: the “activity change, negative = inhibition” value was -0.0318%.
`CC(=O)C12CC(C)=C(C)CC1CC1C3CCC4=CC(=O)CCC4(C)C3CCC12C` (stereo unspecified): the “activity change, negative = inhibition” value was -11.6%.
For the molecule `COc1ccc(/C=C2/SC(=O)N(CCCCCC(=O)Nc3ccccc3C(=O)O)C2=S)cc1`, the Potency was 22.4 µM (active).
Regarding `O=C1CC(c2ccccc2)=NN1c1ccc([N+](=O)[O-])cc1`, the Potency was 35.5 µM (active).
With `O=C(O)c1ccc(NN=CC2=C(N3CCOCC3)/C(=C/c3ccccc3)CC2)cc1`, the Potency is 10 µM (active).
For `CC(=O)OCC(COC(C)=O)OC(C)=O`, the Potency was 35.5 µM (active).
As for `O=C1NC(=O)C(CCc2ccccc2)(c2ccccc2)N1` (stereo unspecified), the “activity change, negative = inhibition” value is 11.4%.
Turning to `O=C1C[C@@H]2c3c(cccc3CN1Cc1ccccc1)C[C@@H](O)[C@H]2O`, the “activity change, negative = inhibition” value is 10.4%.
Regarding `COc1ccc(C(=O)OCC(=O)c2ccc(C)c(S(=O)(=O)N3CCOCC3)c2)cc1OC`, the Potency is 28.2 µM (active).
Take `COc1ccc(NC(=O)C2=CC(c3ccc(OC)c(OC)c3)=NS(=O)(=O)N2C)cc1`: the Potency was 39.8 µM (active).
As to `CC(C)c1c(C(=O)N/N=C/c2ccc(-c3ccccc3)cc2)nnn1-c1nonc1N`, the “activity change, negative = inhibition” value is 0.139%.
With `O=C(O)C(CCc1ccccn1)c1ccccc1` (stereo unspecified), the “activity change, negative = inhibition” value was 1.38%.
Take `Cc1ccc2c(O)c(Cc3ccccc3)c(=O)[nH]c2n1`: the “activity change, negative = inhibition” value was 4.19%.
For `COc1cc(NC(=O)C2=CC(c3ccco3)=NS(=O)(=O)N2C)cc(OC)c1OC`, the “activity change, negative = inhibition” value is -2.3%.
On the same count and under the same terms, for `CCOc1ccc2c(c1)C(c1ccc(C)cc1)=NNC(c1ccc(C)cc1)=N2` the value was -5.6%; for `CC12CCCCC1=CC(=O)CC2` (stereo unspecified), -0.525%.
In the case of `COC1C(CO)OC(n2cnc3c(=S)nc(N)[nH]c32)C1O` (stereo unspecified), the “activity change, negative = inhibition” value was -0.246%.
Turning to `O=C(OCCOc1ccccc1F)c1cc(S(=O)(=O)N2CCOCC2)ccc1F`, the “activity change, negative = inhibition” value is -15.2%.
Take `CCc1nc(C)cn1S(=O)(=O)c1cc(OC)c(C)cc1C`: the Potency was 31.6 µM (active).
For `C[C@H](O)[C@@H]1C(=O)N2CCc3ccc(N4CCOCC4)cc3[C@@H]2C[C@@H]1N(C)C(=O)C(C)(C)C`, the “activity change, negative = inhibition” value was 1.14%.
With `O=C(CSc1nnc(C2CC2)n1Cc1ccccc1)Nc1cccnc1Cl`, the Potency was 7.94 µM (active).
Take `c1ccc(-c2c[nH]c(-c3ccccc3)c2)cc1`: the “activity change, negative = inhibition” value is -13.3%.
Same read-out and setting: the value for `COCC(=O)N(C)[C@H]1C[C@H]2c3cc(Oc4ccccc4C)ccc3CCN2C(=O)[C@H]1[C@H](C)O` was -3.43%; that for `CCN(CC)CCCN1C(=O)C(=O)/C(=C(/O)c2c(C)nc3ccccn23)C1c1ccc(C)o1` (stereo unspecified) was 8.42%.
Turning to `Cc1nc2ccc(NC(=O)c3cccc(S(=O)(=O)N4CCOCC4)c3)cc2s1`, the “activity change, negative = inhibition” value is -11.8%.
The same measure, in the same setting: the value for `COc1ccc(OC)c(Cc2cnc3nc(N)nc(N)c3c2C)c1` was -2.01%; that for `CC(=O)NCCC(=O)Nc1nc(-c2ccc3c(c2)OCCO3)cs1` was 1.23%; that for `CCn1c(=O)c(C(=O)NCc2ccc3c(c2)OCO3)c(O)c2ccccc21` was -3.59%.
Turning to `COc1cc(/C=C/c2ccc(/C=C/c3cc(OC)c(OC)c(OC)c3)cc2)cc(OC)c1OC`, the “activity change, negative = inhibition” value is 7.14%.
For `COc1cccc(C(=O)Nc2nnc(S(=O)(=O)N3CCCCC3)s2)c1`, the “activity change, negative = inhibition” value is -14.2%.
For `CS(=O)(=O)N(CC(=O)Nc1ccc(Cl)c(Cl)c1)C1CCCCC1`, the “activity change, negative = inhibition” value was -26.2%.
`O=C(CCCN1C(=O)/C(=C/c2ccccc2)SC1=S)Nc1ccc(O)cc1`: the “activity change, negative = inhibition” value is -13.4%.
As to `O=C(CCCCCn1c(=S)[nH]c2cc3c(cc2c1=O)OCO3)N1CCN(c2ccc(F)cc2)CC1`, the “activity change, negative = inhibition” value was 6.67%.
Same read-out and setting: for `C(#CCN1CCOCC1)CCCN1CCOCC1` the value was 8%; for `COc1ccc(/C=C2\SC(=S)N(CC(=O)NNC(=O)c3ccncc3)C2=O)cc1`, -14.4%; for `Cc1cc2ccccn2c1C(=O)c1cccc(F)c1`, 7.18%.
The same measure, in the same setting: for `CCCCN1CC(COCc2ccccc2)OCCS1(=O)=O` (stereo unspecified) the value was 12.5%; for `COc1cccc(C(=O)OCC(=O)c2[nH]c(C)c(C(C)=O)c2C)c1`, 9.61%.
`O=C(Nc1nc2ccccc2s1)c1ccc2c(c1)OCO2`: the “activity change, negative = inhibition” value is -20.8%.
